Among all 39,000 compounds or so, about 3,300 (8.5%) were called active. For the sample, actives were picked, then their nearest neighbours and some compounds at random.
These molecules were tested on HepG2 (assay: cytotoxicity call (relative viability < 0.9)). Conditions: 10 µM.
With `CS(=O)(=O)N1CCN(Cc2cc3nc(-c4cccc5n[nH]cc45)nc(N4CCOCC4)c3s2)CC1` the cytotoxicity call was “active”. For `COc1ccc(NC(=O)Nc2ccc3c(c2)C(=O)N([C@@H](C)CO)C[C@H](C)[C@H](CN(C)Cc2ccc(C(F)(F)F)cc2)OCCCC[C@H](C)O3)cc1`, the cytotoxicity call was “active”. In the case of `O=C(NC1Cc2ccccc2C1)[C@@H]1[C@@H](CO)[C@@H]2Cn3c(cccc3=O)[C@@H]2N1C(=O)c1cnccn1`, the cytotoxicity call is reported as “inactive”. For `O=C(C[C@@H]1CC[C@H]2[C@@H](COC[C@H](O)CN2C(=O)c2ccccn2)O1)NC1CCC1`, the cytotoxicity call was “inactive”. With `C[C@@H]1CN([C@H](C)CO)C(=O)c2cc(NC(=O)Nc3ccc(F)cc3)ccc2O[C@@H](C)CCCCO[C@H]1CN(C)C(=O)Nc1ccc(C(F)(F)F)cc1` the cytotoxicity call was “active”. In the case of `C[C@@H]1CN([C@H](C)CO)C(=O)Cc2cc(NC(=O)Cc3ccccc3)ccc2O[C@H]1CN(C)Cc1ccc(Cl)c(Cl)c1`, the cytotoxicity call is reported as “inactive”. For `C[C@@H]1C=CNN1C(=O)c1cccnc1`, the cytotoxicity call was “inactive”. In the case of `COc1ccc(S(=O)(=O)N(C)C[C@H]2Oc3ccc(NC(=O)NC(C)C)cc3C(=O)N([C@@H](C)CO)C[C@@H]2C)cc1`, the cytotoxicity call is reported as “inactive”. For `COc1ccc([C@@H](NC(=O)C2CCN(CCOc3ccc(Cl)cc3Cl)CC2)c2ccccn2)cc1`, the cytotoxicity call was “inactive”. With `Cc1cccc(S(=O)(=O)N2C[C@H](O)COC[C@H]3O[C@@H](CC(=O)NCc4ccncn4)CC[C@@H]32)c1` the cytotoxicity call was “inactive”. In the case of `C[C@@H]1CN([C@H](C)CO)C(=O)Cc2cc(NC(=O)CCC(F)(F)F)ccc2O[C@H]1CN(C)C(=O)Nc1ccc(C(F)(F)F)cc1`, the cytotoxicity call is reported as “inactive”. For `Cc1ccc(S(=O)(=O)Nc2ccc3c(c2)C(=O)N([C@@H](C)CO)C[C@H](C)[C@@H](CN(C)S(=O)(=O)c2ccc(F)cc2)OCCCC[C@H](C)O3)cc1`, the cytotoxicity call was “inactive”. `C[C@@H]1CN([C@@H](C)CO)C(=O)c2cc(NC(=O)CCN3CCOCC3)ccc2O[C@H]1CN(C)CC1CCCCC1` was tested, and the cytotoxicity call was “inactive”. `CN1C(=O)c2cc(NC(=O)c3cscn3)ccc2OC[C@H]2O[C@H](CC(=O)N3CCOCC3)CC[C@@H]21` was tested, and the cytotoxicity call was “inactive”. `C[C@@H]1CN([C@H](C)CO)C(=O)c2cc(NC(=O)Cn3cnnn3)ccc2O[C@H]1CN(C)C(=O)Nc1cccc2ccccc12` was tested, and the cytotoxicity call was “active”. `O=C(CCCCCCC(=O)Nc1ccccc1O)N/N=C/[C@H](O)[C@@H](O)[C@H](O)CO` was tested, and the cytotoxicity call was “inactive”. For `O=C(O)/C=C/c1cnc[nH]1`, the cytotoxicity call was “inactive”. With `COCC#Cc1ccc2c(c1)O[C@@H](CN(C)S(=O)(=O)c1ccc(C)cc1)[C@H](C)CN([C@@H](C)CO)S2(=O)=O` the cytotoxicity call was “inactive”. `C[C@@H]1CCCCO[C@@H](CN(C)C(=O)Nc2ccccc2)[C@H](C)CN([C@H](C)CO)C(=O)c2cc(NC(=O)Nc3ccc(C(F)(F)F)cc3)ccc2O1` was tested, and the cytotoxicity call was “inactive”. For `C[C@@H]1CN([C@@H](C)CO)C(=O)c2cc(NC(=O)Cc3ccccc3)ccc2O[C@@H]1CN(C)S(C)(=O)=O`, the cytotoxicity call was “inactive”. `C[C@H]1CCCCO[C@H](CN(C)Cc2ccccc2)[C@@H](C)CN([C@@H](C)CO)C(=O)c2cc(NS(=O)(=O)c3cccs3)ccc2O1` was tested, and the cytotoxicity call was “inactive”. `C[C@H](CO)N1C[C@H](C)[C@H](CN(C)Cc2ccncc2)OCCCC[C@H](C)Oc2ccc(NC(=O)Nc3ccc(C(F)(F)F)cc3)cc2C1=O` was tested, and the cytotoxicity call was “active”. In the case of `c1ccc(-c2nc(C34CC5CC(CC(C5)C3)C4)cs2)cc1`, the cytotoxicity call is reported as “inactive”. `C[C@H]1CN([C@@H](C)CO)C(=O)c2cccc(NC(=O)c3ccncc3)c2O[C@@H]1CN(C)Cc1ccc2c(c1)OCO2` was tested, and the cytotoxicity call was “inactive”. With `CCCCNc1ccc(C(=O)OCCOCCOCCOCCOCCOCCOCCOCCOCCOC)cc1` the cytotoxicity call was “inactive”. `COc1ccc([Si](C)(C)[C@@H]2[C@@H](CCO)O[C@]3(C(=O)N(Cc4ccc(N5C(=O)c6ccccc6Oc6ccccc65)cc4)c4ccccc43)[C@H]2C)cc1` was tested, and the cytotoxicity call was “active”. `Cc1nnc(N2CCC[C@]3(CN(C(=O)CO)CCO3)C2)o1` was tested, and the cytotoxicity call was “inactive”. For `COCC(=O)N(C)C[C@H]1Oc2cc(C#CCC3CCCC3)ccc2S(=O)(=O)N([C@H](C)CO)C[C@H]1C`, the cytotoxicity call was “inactive”. For `C[C@@H]1CCCCO[C@@H](CN(C)S(=O)(=O)c2cccs2)[C@H](C)CN([C@H](C)CO)C(=O)c2cc(NC(=O)NC3CCCCC3)ccc2O1`, the cytotoxicity call was “active”. `COc1ccc(NC(=O)Nc2ccc3c(c2)CC(=O)N([C@H](C)CO)C[C@H](C)[C@H](CN(C)Cc2ccc(-c4ccccc4)cc2)O3)cc1` was tested, and the cytotoxicity call was “active”. In the case of `COc1ccc(CN(C)C[C@@H]2OCCCC[C@@H](C)Oc3ccc(NS(=O)(=O)c4ccc(F)cc4)cc3C(=O)N([C@@H](C)CO)C[C@H]2C)cc1`, the cytotoxicity call is reported as “inactive”. In the case of `CO[C@@H]1CN(C)C(=O)c2cc(NC(=O)NC3CCCCC3)ccc2OC[C@@H](C)N(CCc2ccccc2)C[C@@H]1C`, the cytotoxicity call is reported as “inactive”. In the case of `C[C@@H]1CN([C@H](C)CO)C(=O)c2cc(NC(=O)Nc3ccccc3)ccc2O[C@H]1CN(C)Cc1ccc(Cl)c(Cl)c1`, the cytotoxicity call is reported as “inactive”. For `COc1ccc(cc1)S(=O)(=O)N1C[C@]2(C1)CN([C@@H](CO)c1c2c2ccc(cc2n1C)OC)C(=O)CN(C)C`, the cytotoxicity call was “inactive”. For `C[C@@H]1CN([C@H](C)CO)C(=O)Cc2cc(NC(=O)Cc3cn(C)c4ccccc34)ccc2O[C@@H]1CN(C)Cc1ccc(Oc2ccccc2)cc1`, the cytotoxicity call was “active”. For `Cc1cc(Cl)cc2sc(N(Cc3ccccn3)C(=O)c3ccc(S(=O)(=O)N4CCCC4)cc3)nc12`, the cytotoxicity call was “inactive”. In the case of `COc1cccc(NC(=O)N(C)C[C@@H]2Oc3ncc(C#Cc4cccnc4)cc3C(=O)N([C@@H](C)CO)C[C@H]2C)c1`, the cytotoxicity call is reported as “inactive”. In the case of `COc1ccc(S(=O)(=O)N(C)C[C@H]2OCCCC[C@@H](C)Oc3ccc(NC(=O)Nc4c(C)noc4C)cc3C(=O)N([C@H](C)CO)C[C@@H]2C)cc1`, the cytotoxicity call is reported as “inactive”. With `C[C@@H]1CCCCO[C@@H](CN(C)S(=O)(=O)c2ccc(Cl)cc2)[C@H](C)CN([C@H](C)CO)C(=O)c2cc(NC(=O)Nc3ccc(F)cc3)ccc2O1` the cytotoxicity call was “active”. `C[C@@H]1CN([C@@H](C)CO)C(=O)c2cc(NS(=O)(=O)c3ccc(Cl)cc3)ccc2O[C@@H](C)CCCCO[C@@H]1CN(C)S(=O)(=O)c1ccc(Cl)cc1` was tested, and the cytotoxicity call was “active”. In the case of `CCNc1nc(OCCO)nc(N(C)C)n1`, the cytotoxicity call is reported as “inactive”. `CC(C)c1cc(C(C)C)c(CC(=O)NS(=O)(=O)Oc2c(C(C)C)cccc2C(C)C)c(C(C)C)c1` was tested, and the cytotoxicity call was “active”. For `C[C@H](CO)N1C[C@H](C)[C@H](CN(C)C(=O)Nc2cccc(F)c2)OCc2ccccc2-c2ccccc2C1=O`, the cytotoxicity call was “inactive”. In the case of `O=C(Nc1cccc([N+](=O)[O-])c1)C(=O)NC1CC1`, the cytotoxicity call is reported as “inactive”. `CCn1c(C)cn2c3c(=O)n(CCN4CCOCC4)c(=O)n(C)c3nc12` was tested, and the cytotoxicity call was “inactive”. In the case of `CCCN(C)C[C@@H]1OCCCC[C@H](C)Oc2ccc(NC(=O)Nc3ccc4c(c3)OCO4)cc2C(=O)N([C@H](C)CO)C[C@@H]1C`, the cytotoxicity call is reported as “inactive”. With `C[C@H](CO)N1C[C@H](C)[C@H](CN(C)S(=O)(=O)c2ccccc2F)Oc2ncc(C#Cc3ccccc3)cc2C1=O` the cytotoxicity call was “inactive”. In the case of `C[C@@H]1CN([C@H](C)CO)C(=O)c2cc(NC(=O)NC3CCCCC3)ccc2O[C@@H](C)CCCCO[C@H]1CN(C)S(=O)(=O)c1ccc(Cl)cc1`, the cytotoxicity call is reported as “active”. For `C[C@H]1CN([C@@H](C)CO)C(=O)Cc2cc(NC(=O)Nc3cccc4ccccc34)ccc2O[C@H]1CN(C)S(=O)(=O)c1ccc(Cl)cc1`, the cytotoxicity call was “active”. In the case of `Cc1[nH]c2ncnn2c(=O)c1NS(C)(=O)=O`, the cytotoxicity call is reported as “inactive”. With `C[C@H](CO)N1C[C@H](C)[C@H](CN(C)S(=O)(=O)c2ccc(Cl)cc2)Oc2ccc(NC(=O)c3ccncc3)cc2CC1=O` the cytotoxicity call was “inactive”. In the case of `O=C(O[C@@H]1Cc2c(O)cc(O)cc2O[C@@H]1c1cc(O)c(O)c(O)c1-c1c([C@H]2Oc3cc(O)cc(O)c3C[C@H]2O)cc(O)c(O)c1O)c1cc(O)c(O)c(O)c1`, the cytotoxicity call is reported as “inactive”. In the case of `C[C@H](CO)N1C[C@H](C)[C@@H](CN(C)Cc2ccc(-c3ccccc3)cc2)Oc2c(NC(=O)c3ccc(-c4nccs4)cc3)cccc2C1=O`, the cytotoxicity call is reported as “inactive”. With `C[C@H](CO)N1C[C@H](C)[C@H](CN(C)C(=O)Nc2ccc3c(c2)OCO3)Oc2ccc(N(C)C)cc2CC1=O` the cytotoxicity call was “inactive”. With `CC(=O)O[C@H]1CC[C@]2(C)[C@H]3CC[C@@]4(C)[C@H](c5ccoc5)OC(=O)[C@H]5O[C@]54[C@]3(C)[C@H](OC(C)=O)C[C@H]2C1(C)C` the cytotoxicity call was “inactive”. `Cc1cc(C(=O)Nc2cccc3c2O[C@H](CN(C)C(=O)NC(C)C)[C@H](C)CN([C@H](C)CO)C3=O)n(C)n1` was tested, and the cytotoxicity call was “inactive”. In the case of `CO[C@@H]1CN(C)C(=O)c2ccc(NC(=O)c3ccc(F)cc3)cc2OC[C@H](C)N(C(=O)CN(C)C)C[C@@H]1C`, the cytotoxicity call is reported as “inactive”. `O=C(NCCNS(=O)(=O)c1cccc2nonc12)[C@H]1COc2ccccc2O1` was tested, and the cytotoxicity call was “inactive”. In the case of `COc1ccc(C(=O)Nc2ccc3c(c2)C(=O)N(C)[C@H]2CC[C@H](CC(=O)NCC4CC4)O[C@H]2CO3)cc1`, the cytotoxicity call is reported as “inactive”. `Clc1ccc(-c2cnc3ccc(-c4ccccc4)cn23)cc1` was tested, and the cytotoxicity call was “inactive”. `O=C1CN(S(=O)(=O)Cc2ccccc2)C[C@H]2[C@@H](c3ccc(C#Cc4ccc(F)cc4)cc3)[C@H](CO)N12` was tested, and the cytotoxicity call was “inactive”. For `Cc1noc(C)c1NC(=O)N(C)C[C@@H]1Oc2c(NS(=O)(=O)c3cn(C)cn3)cccc2C(=O)N([C@H](C)CO)C[C@@H]1C`, the cytotoxicity call was “inactive”.
